Data reported in PubChem BioAssay (NCATS).
Inconclusive results are not listed. Active and inactive are the calls of the source. The call rests on the fitted dose curve; in most records, active means well fitted curve in the direction sought with a large enough effect; inconclusive means small, poorly fitted or top-dose-only effect, or another doubt; inactive means no such curve, though single readings can be large; an effect the other way counts as inactive or inconclusive.

Tests used:
[1] = system: C33A; experiment: Primary qHTS to identify gynecologic anti-cancer compounds using libraries of approved drugs and bioactive compounds (AID 1345084); settings: Gynecologic cancer cell panel viability, ATPlite luminescence, 48 h; series mostly up to 57.5 µM; further: nearly all actives have a fitted effect of over 55% in size
Summary of the method: (§1)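 Cells, 1,000 per well, were allowed to settle for 16 h at 37 C before compound addition. Five concentrations were tested for 48 h, and viability was read by ATPlite luminescence after 15 min at room temperature.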

[2] = system: CAOV3; experiment: as above; settings: Gynecologic cancer cell panel viability, ATPlite luminescence, 48 h; series mostly up to 57.5 µM
Summary of the method: as §1

[3] = system: CASKI; experiment: as above; settings: Gynecologic cancer cell panel viability, ATPlite luminescence, 48 h; series mostly up to 57.5 µM
Summary of the method: as §1

[4] = system: Es-2; experiment: as above; settings: Gynecologic cancer cell panel viability, ATPlite luminescence, 48 h; series mostly up to 57.5 µM
Summary of the method: as §1

[5] = system: HeLa; experiment: as above; settings: Gynecologic cancer cell panel viability, ATPlite luminescence, 48 h; series mostly up to 57.5 µM
Summary of the method: as §1

[6] = system: Hek293T; experiment: as above; settings: Gynecologic cancer cell panel viability, ATPlite luminescence, 48 h, control line for the selectivity index; series mostly up to 57.5 µM
Summary of the method: as §1

[7] = system: JEG-3; experiment: as above; settings: Gynecologic cancer cell panel viability, ATPlite luminescence, 48 h; series mostly up to 57.5 µM
Summary of the method: as §1

[8] = system: OV90; experiment: as above; settings: Gynecologic cancer cell panel viability, ATPlite luminescence, 48 h; series mostly up to 57.5 µM
Summary of the method: as §1

[9] = system: SKOV3; experiment: as above; settings: Gynecologic cancer cell panel viability, ATPlite luminescence, 48 h; series mostly up to 57.5 µM
Summary of the method: as §1

[10] = system: Tov-21-G; experiment: as above; settings: Gynecologic cancer cell panel viability, ATPlite luminescence, 48 h; series mostly up to 57.5 µM
Summary of the method: as §1

[11] = system: Tov112D; experiment: as above; settings: Gynecologic cancer cell panel viability, ATPlite luminescence, 48 h; series mostly up to 57.5 µM
Summary of the method: as §1

[12] = system: PA-1; experiment: as above; settings: Gynecologic cancer cell panel viability, ATPlite luminescence, 48 h; series mostly up to 57.5 µM
Summary of the method: as §1

[13] = qHTS assay to identify inhibitors of the type 1 interferon - major histocompatibility complex class I in skeletal muscle: Counter screen cell viability and HiBit confirmation (AID 1347412); settings: iHSKM muscle cells + IFN-b, HiBiT or CellTiter-Glo, 24 h; further: nearly all actives have a fitted effect of over 60% in size
Summary of the method: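 Human myoblast knock-in line, 4.0 ng/ml IFN-beta stimulation, 24 h compound treatment. Endpoints: HiBiT lytic luminescence (HLA-B level) and CellTiter Glo (ATP). Dosing 12 concentrations, 3-fold steps, 46 uM highest final.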
On the % scale 0 is the no-effect control and ±100 the full control effect; potency means the concentration at half of the fitted maximal effect.

C[C@@H]1CCC2C(C)(C)[C@H](O)CC[C@]2(C)[C@@]12Cc1c(O)cc3c(c1O2)CN([C@@H](CCC(=O)O)C(=O)O)C3=O (stereo not given in full)
inactive: Potency [1] | Potency [2] | Potency [3] | Potency [4] | Potency [5] | Potency [6] | Potency [7] | Potency [8] | Potency [9] | Potency [10] | Potency [11]

C=C1[C@@H]2CC[C@@H]3[C@@](CCC4C(C(=O)O)(C(=O)O)C[C@@H](O[C@@H]5O[C@H](CO)[C@@H](O)[C@H](O)[C@H]5OC(=O)CC(C)C)C[C@]43C)(C2)[C@H]1O (stereo not given in full)
inactive: Potency [1] | Potency [2] | Potency [3] | Potency [4] | Potency [5] | Potency [6] | Potency [7] | Potency [8] | Potency [9] | Potency [10] | Potency [11]

CC(C)(C)NS(=O)(=O)c1cncc(-c2cc(F)c3nc(N)nn3c2)c1
inactive: Potency [1] | Potency [2] | Potency [3] | Potency [4] | Potency [5] | Potency [6] | Potency [7] | Potency [8] | Potency [9] | Potency [10] | Potency [11]

C=C1CCC2C(C)(C)C(O)CCC2(C)C1CCC(C)CCOC(C)=O (stereo not given)
inactive: Potency [1] | Potency [2] | Potency [3] | Potency [4] | Potency [5] | Potency [6] | Potency [7] | Potency [8] | Potency [10] | Potency [11]

OC[C@H]1O[C@@H](O[C@H]2[C@H](OCCc3ccccc3)O[C@H](CO)[C@@H](O)[C@@H]2O)[C@H](O)[C@@H](O)[C@@H]1O
inactive: Potency [1] | Potency [2] | Potency [3] | Potency [4] | Potency [5] | Potency [6] | Potency [7] | Potency [8] | Potency [9] | Potency [10] | Potency [11]

CC(C)[N+]1(C)C2CCC1CC(OC(=O)C(CO)c1ccccc1)C2 (stereo not given)
inactive: Potency [1] | Potency [2] | Potency [3] | Potency [4] | Potency [5] | Potency [6] | Potency [7] | Potency [8] | Potency [10] | Potency [11]

C1CCC[C@H]2CCCN3CC[C@@H](CCCCCC[C@@H]4CCCN5CC[C@@H](CC1)O[C@@H]45)O[C@@H]23
inactive: activity change, negative = cytotoxicity [1] 6.95% [at 0.155 µM] | activity change, negative = cytotoxicity [2] 1.15% [at 0.155 µM] | activity change, negative = cytotoxicity [3] -13.7% [at 0.155 µM] | activity change, negative = cytotoxicity [4] 2.67% [at 0.155 µM] | activity change, negative = cytotoxicity [5] 18.4% [at 0.155 µM] | activity change, negative = cytotoxicity [6] 4.56% [at 0.155 µM] | activity change, negative = cytotoxicity [7] -9.47% [at 0.155 µM] | activity change, negative = cytotoxicity [8] -15.5% [at 0.155 µM] | activity change, negative = cytotoxicity [9] 0.0209% [at 0.155 µM] | activity change, negative = cytotoxicity [10] 5.89% [at 0.155 µM] | activity change, negative = cytotoxicity [11] 2.94% [at 0.155 µM]

CC1(C)CCC[C@@]2(C)C1[C@H](OC(=O)/C=C/C=C/C(=O)O)C=C1COC(=O)[C@@]12O (stereo not given in full)
inactive: Potency [1] | Potency [2] | Potency [3] | Potency [4] | Potency [5] | Potency [6] | Potency [7] | Potency [8] | Potency [9] | Potency [10] | Potency [11]

C=C1CCC2C(C)(C)CCC[C@]2(C)[C@H]1C/C=C(\CO)C(=O)C(=O)O (stereo not given in full)
inactive: Potency [1] | Potency [2] | Potency [3] | Potency [4] | Potency [5] | Potency [6] | Potency [7] | Potency [8] | Potency [9] | Potency [10] | Potency [11]

CC(=O)N1CCN(Cc2ccc([C@H](C)Nc3nccc(N4C(=O)OC[C@@H]4C(C)C)n3)cc2)CC1
inactive: Potency [1] | Potency [2] | Potency [3] | Potency [4] | Potency [5] | Potency [6] | Potency [8] | Potency [9] | Potency [10] | Potency [11]

CC(C)=CCCC1(C)C=Cc2c(c(C)cc3c2[nH]c2ccccc23)O1 (stereo not given)
inactive: Potency [1] | Potency [2] | Potency [3] | Potency [4] | Potency [5] | Potency [6] | Potency [7] | Potency [10] | Potency [11]
active: Potency [9] 8.91 µM

CCCCc1nc2cc(/C=C/C(=O)NO)ccc2n1CCN(CC)CC
active: Potency [1] 5.01 µM | Potency [2] 8.91 µM | Potency [3] 5.62 µM | Potency [4] 3.16 µM | Potency [5] 2.51 µM | Potency [6] 3.16 µM | Potency [7] 3.16 µM | Potency [12] 0.631 µM | Potency [9] 3.98 µM | Potency [10] 7.94 µM | Potency [11] 3.16 µM | Potency ([13]; HiBiT) 1.11 µM
inactive: activity change, negative = inhibition ([13]; Viability, at 45.9 µM (top of the series)) 3.05%

CCOCc1cc(OC)c(-c2ccc(C[C@H](NC(=O)c3c(F)cccc3F)C(=O)O)cc2)c(OC)c1
inactive: Potency [1] | Potency [2] | Potency [3] | Potency [4] | Potency [5] | Potency [7] | Potency [8] | Potency [12] | Potency [9] | Potency [10]

CC1CC2OC3(OC2C(C)(C)O)C1C1(C)CCC24CC25CCC(O[C@@H]2OC[C@@H](O)[C@H](O)[C@H]2O)C(C)(C)C5CC=C4C1(C)C3O (stereo not given in full)
inactive: Potency [1] | Potency [2] | Potency [3] | Potency [4] | Potency [5] | Potency [6] | Potency [8] | Potency [12] | Potency [9] | Potency [10] | Potency [11]

FC(F)(F)c1cc(-c2ncn(/C=C\c3nnco3)n2)cc(C(F)(F)F)c1
inactive: Potency [1] | Potency [2] | Potency [3] | Potency [5] | Potency [8] | Potency [9] | Potency [10] | Potency [11]
active: Potency [4] 3.16 µM

COC(=O)C1=CO[C@@H](O[C@@H]2O[C@H](CO)[C@@H](O)[C@H](O)[C@H]2O)[C@@H]2C(COC(C)=O)=C[C@H](O)[C@H]12
inactive: Potency [1] | Potency [2] | Potency [3] | Potency [4] | Potency [5] | Potency [6] | Potency [7] | Potency [12] | Potency [10] | Potency [11]
